TIM10 inh: TIM10 yeast growth inhibition | 330,000 tested, 1.4% active | S. cerevisiae TIM10 strain growth, BacTiter-Glo luminescence, 24 h | inhibition, % at 10 µM | AID 463195;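 active = inhibition of 40% or more at the single tested concentration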;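 also: wild-type TIM10 isogenic control strain grown at permissive 25 °C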
tim23-1 inh: growth inhibitors of tim23-1 mutant yeast; inhibition, % at 20 µM; AID 463212; S. cerevisiae tim23-1 growth, BacTiter-Glo luminescence, 24 h; 330,000 tested, 1.3% active;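 active = growth inhibition of the mutant yeast at or above 50%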;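 also: temperature-sensitive mutant grown at 25 °C; plate controls were DMSO-treated mutant yeast for no effect and medium wells lacking yeast for full effect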
NLRP3 yeast inh: NALP3 inhibition in yeast; Yeast reconstituted NLRP3/ASC/caspase-1, beta-gal luminescence, 24 h; 330,000 tested, 0.39% active; AID 2825; inhibition, % at 10 µM;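 active = inhibition of 50% or more; inactive = inhibition below 50%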;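 also: plate controls were induced DMSO wells for no effect and uninduced yeast grown without galactose for full effect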
tim10-1 inh: tim10-1 yeast growth inhibition | S. cerevisiae tim10-1 ts strain growth, BacTiter-Glo, 24 h | inhibition, % at 20 µM | 330,000 tested, 2.2% active | AID 463190;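 active = inhibition of at least 40%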;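 also: mutant grown at 25 °C; 0% = DMSO wells with yeast and 100% = wells holding no yeast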
NALP1 inh: inhibitors of NALP1 inflammasome in yeast; S. cerevisiae NALP1/ASC/caspase-1 growth, X-gal OD620, 72 h; inhibition, % at 10 µM; 280,000 tested, 0.61% active; AID 2071; in the data active = inhibition mostly above about 24%, no sharp cut-off; inactive = mostly below about 32%
SKKanGAS inh: inhibitors of SKKanGAS S. pyogenes growth in kanamycin (SK-promoter or general growth effect); BacTiter-Glo, 6 h; inhibition, % at 7.5 µM; 300,000 tested, 1.3% active; AID 1662;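 active = mean replicate score, as percent of positive control median, at least 50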;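 also: strain carries kanamycin resistance gene driven by streptokinase promoter and grows in 40 µg/ml kanamycin; loss of luminescence reflects streptokinase promoter inhibition or plain growth inhibition; 0% = median of DMSO wells and 100% = positive control at its reference dose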
TIM10 conf: confirmation of TIM10 yeast growth inhibitors; shares compounds with TIM10 inh; inhibition, % at 10 µM; 4,600 tested, 63% active; S. cerevisiae tim10 strain growth, BacTiter-Glo luminescence, 24 h;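 active = inhibition of yeast growth at or above a set limit in either of two replicates at 10 µM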;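 also: this counterscreen used the strain with wild-type TIM10; 0% = yeast with DMSO and 100% = medium wells lacking yeast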
* = called active by the depositor; . = not tested or not shown. In the library only some 4.9% were active in any assay of this set; here they are far more common.

SMILES	TIM10 inh	tim23-1 inh	NLRP3 yeast inh	tim10-1 inh	NALP1 inh	SKKanGAS inh	TIM10 conf
COc1ccc(/C=C2\SC(N3CCCCC3)=NC2=O)cc1OC	28	19	25	19	5	0	.
Cc1cc(C)c2c(N)c3ccccc3nc2n1	45*	1	6	36	33	-5	22
O=c1c2cc(N3CCOCC3)ccc2[nH]c(=S)n1CCCN1CCN(c2ccccc2F)CC1	47*	16	14	26	-7	.	24*
Cc1ccc(S(=O)(=O)c2nc(Nc3nccs3)sc2Cl)cc1	48*	18	5	29	4	20	29
CC(C)(C)c1cc(NCCCn2ccnc2)n2ncc(-c3ccc(Cl)cc3)c2n1	60*	21	19	35	14	106*	60*
COc1cccc(NC(=O)CC2C(=O)NC3CCCCC3N2C(=O)c2ccccc2)c1 (configuration not stated)	9	18	4	5	-5	3	.
FC(F)(F)c1cccc(NC(=S)NC2CCCC2)c1	33	46	17	37	17	8	.
CC(C)Oc1ccc(CSc2nnc3n(C)c(=O)c4c5c(sc4n23)CCCC5)cc1	14	-6	2	35	.	5	.
O=C(c1cnn2c1NC(c1ccc(Br)cc1)CC2C(F)(F)F)N1CCN(C23CC4CC(CC(C4)C2)C3)CC1 (configuration not stated)	42*	41	5	35	4	21	14
Cc1nn(-c2cccc(Cl)c2)c2c1C(c1ccncc1)C(C#N)=C(N)O2 (configuration not stated)	28	15	9	36	7	13	.
C/C(=N\NC(=O)c1ccccc1)c1ccccc1F	2	8	17	9	17	-2	.
COC(=O)C1=C(C)N(c2ccc(Cl)cc2)/C(=C/c2cccs2)C1=O	47*	37	14	32	18	-4	0
CN(C)c1ccc(N=Nc2ccccc2C(=O)OCC(=O)N2CCCCCC2)cc1	40*	29	33	33	34	0	-21
CCC(=O)NC(=S)NNC(=O)c1ccc(OC)cc1	-34	-30	9	-7	-6	10	.
O=C(CN(C(=O)CCC(=O)Nc1ccccn1)C1CCCC1)NCc1ccccc1	4	1	-8	-11	16	3	.
CC(=O)c1c(C)[nH]c(C(=O)NNC(=O)COc2cc(C)cc(C)c2)c1C	0	0	2	3	.	.	.
O=C(Nc1ccc(F)cc1)C1CCN(S(=O)(=O)c2ccc3[nH]c(=O)oc3c2)CC1	74*	-7	6	-8	24	-2	6
CC(C)OC(=O)C(=O)NNc1ccccc1	-26	-69	14	-8	37	-8	.
CCN1C(=O)[C@H]2[C@H]3CN=C(SCc4ccccc4)N3[C@@](CC)(C(=O)OC)[C@H]2C1=O	-14	38	.	7	.	.	.
CC12c3ccccc3C(c3ccccc31)C1C(=O)N(c3ccncc3)C(=O)C12 (configuration not stated)	12	33	7	22	0	1	.
S=C(Nc1ccccc1)Nc1cc(Cl)ccc1Oc1ccccc1	48*	46	-5	35	.	14	-7
CCOc1ccc(NC(=S)Nc2cc(OC)c(Cl)cc2OC)cc1	40*	30	12	35	26	-4	5
CC(=O)c1sc(N/N=C\c2cccc(Br)c2)nc1C	41*	44	-28	37	13	13	-11
Cc1c(C(=S)Nc2ccccc2)cnn1-c1ccc([N+](=O)[O-])cc1	43*	44	40	38	19	1	-1
CC(=O)Nc1ccc(N2C(=O)CC(Sc3nc(C)cc(C)n3)C2=O)cc1 (configuration not stated)	-1	1	17	3	-12	-3	.
SMILES	TIM10 inh	tim23-1 inh	NLRP3 yeast inh	tim10-1 inh	NALP1 inh	SKKanGAS inh	TIM10 conf
Cc1nn(Cc2ccc(C(=O)NN)cc2)c(C)c1Cl	1	36	9	19	2	5	.
C=C1CCN([C@H](C(=O)O)C(C)C)S(=O)(=O)c2ccccc21	11	2	13	-2	.	-1	.
CC(=O)Nc1ccc(NC(=O)C(C)OC(=O)CCSc2ccccc2Cl)cc1 (configuration not stated)	97*	4	17	12	.	.	4
COc1ccccc1Cn1c(/C=C/c2ccccc2)nc2ccccc21	42*	29	23	30	16	15	-22
COc1ccccc1C1CC(c2ccccc2)=NN1C(=S)Nc1ccccc1 (configuration not stated)	41*	30	13	16	-9	6	26
COc1ccc(NC(=O)c2cc(-c3ccccc3O)n[nH]2)cc1Cl	4	9	12	0	14	1	.
O=C1c2ccccc2C(=O)C1c1ccnc2ccccc12	49*	25	7	20	-42	3	39*
Cc1ccc(OCCn2cc(/C=C(\C#N)C(=O)NCC3CCCO3)c3ccccc32)cc1 (configuration not stated)	24	25	20	16	24	37	.
CCOc1ncccc1C(=O)OCC(=O)NC(=O)c1ccccc1	1	4	11	6	.	.	.
O=C(Nc1nc2ccccc2s1)C1CC(=O)N(c2ccc(Cl)cc2)C1 (configuration not stated)	48*	43	7	27	-14	24	-22
NC(=O)c1cc(S(=O)(=O)NCc2cccs2)cs1	-3	-8	6	-9	14	-4	.
CC(C)[C@H](NS(=O)(=O)c1cccc(Cl)c1)C(=O)OCC(=O)N1CCN(c2ccccc2)CC1	47*	21	4	39	24	2	-7
Cc1ccc2cc3cc(C(=O)NCCCN4CCCC4)oc3nc2c1	45*	17	5	6	26	4	15
Cc1[nH]nc2ncc(C(=O)c3cc(Cl)cc(Cl)c3O)cc12	63*	43	21	34	-4	23	31*
C/C(=N\NC(=S)NCc1ccccc1)c1ccc2ccccc2c1	54*	44	27	39	8	-14	-12
CC(C)NC(=O)Nc1cccc2c1O[C@H](CN(C)S(C)(=O)=O)[C@@H](C)CN([C@H](C)CO)C2=O	0	-5	7	-1	.	.	.
ClCC1=Nc2cccc3cccc(c23)N1	16	30	5	28	.	-4	.
Cc1ccc2cc(CCNC(=O)c3cc4ccccc4o3)c(=O)[nH]c2c1C	58*	38	10	-1	15	2	32*
COc1cccc2sc(N(CCN(C)C)C(=O)c3ccc4c(c3)CCCC4)nc12	29	32	19	34	39	1	.
CC(=O)N1CC(=O)N(Cc2ccccc2)/C(=C/c2ccccc2)C1=O	44*	48	27	38	4	29	40*
C[C@H](CO)N1C[C@H](C)[C@@H](CN(C)Cc2ccncc2)Oc2c(NS(=O)(=O)c3ccccc3)cccc2C1=O	3	-10	21	-6	.	.	.

Screening results from PubChem.
